This passage reports binding signal results from publication PMC7862700, “An all-to-all approach to the identification of sequence-specific readers for epigenetic DNA modifications on cytosine”.

Assay in all cases: DAPPL (digital affinity profiling via proximity ligation, sequencing); 10 mM Tris-HCl pH 7.5, 50 mM NaCl, 1 mM DTT, 4% glycerol, room temperature, 30 min; GST-TFs on glutathione beads, 16-mer random dsDNA library, 0.1% formaldehyde crosslink after washing; high values mean tight binding
For one assay, the target named is T1, FEV (Homo sapiens, UniProt Q99581 1-238).
T1 sequence: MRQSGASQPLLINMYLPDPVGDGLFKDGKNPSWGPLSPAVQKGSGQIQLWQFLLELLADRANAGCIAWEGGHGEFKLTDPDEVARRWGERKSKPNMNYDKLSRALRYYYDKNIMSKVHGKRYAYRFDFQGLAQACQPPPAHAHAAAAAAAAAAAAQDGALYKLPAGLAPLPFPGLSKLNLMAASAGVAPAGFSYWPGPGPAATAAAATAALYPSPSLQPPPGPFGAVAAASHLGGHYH
As to conditions: protein: recombinant; tags: N-terminal GST; dsDNA, one strand shown. A digest of the protocol: (§1)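 Human transcription factors were made in yeast as GST fusions, captured on glutathione beads and barcoded with DNA. With a tag-only sample included, the pool was incubated with 200 nmole of a random double-stranded 16-mer DNA library in Tris/NaCl/DTT/glycerol buffer at room temperature for 30 min, then crosslinked with 0.1% formaldehyde after washing, ligated by proximity, amplified and sequenced. For binding signal, each hexamer's read frequency for a factor is divided by its frequency for the tag-only sample.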

The target of a further assay is ETV5 (Homo sapiens, UniProt P41161 1-510). The conditions noted are these: protein: recombinant; tags: N-terminal GST; dsDNA, one strand shown. Put shortly: as §1
Sequence of ETV5 (P41161 whole entry): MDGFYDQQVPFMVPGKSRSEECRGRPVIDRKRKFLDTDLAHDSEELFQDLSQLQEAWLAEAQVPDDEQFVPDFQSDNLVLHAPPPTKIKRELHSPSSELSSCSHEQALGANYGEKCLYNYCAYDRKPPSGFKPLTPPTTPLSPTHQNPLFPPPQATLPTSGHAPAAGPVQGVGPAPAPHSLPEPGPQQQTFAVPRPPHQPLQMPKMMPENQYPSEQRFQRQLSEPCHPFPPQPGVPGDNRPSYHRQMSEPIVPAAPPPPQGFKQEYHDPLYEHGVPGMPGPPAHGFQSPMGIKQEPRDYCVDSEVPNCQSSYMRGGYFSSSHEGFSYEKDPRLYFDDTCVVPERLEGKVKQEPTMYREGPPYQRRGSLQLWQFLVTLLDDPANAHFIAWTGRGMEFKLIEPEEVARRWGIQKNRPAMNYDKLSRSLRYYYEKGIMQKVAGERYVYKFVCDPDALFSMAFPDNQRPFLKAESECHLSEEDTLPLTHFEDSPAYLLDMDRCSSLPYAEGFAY
The next assay addresses HSF1 (Homo sapiens, UniProt Q00613 1-529). As to conditions: protein: recombinant; tags: N-terminal GST; chain copies: 3; dsDNA, one strand shown. Put shortly: as §1
For a further assay, the target named is T2, SPIC (Homo sapiens, UniProt Q8N5J4 1-248).
T2 sequence: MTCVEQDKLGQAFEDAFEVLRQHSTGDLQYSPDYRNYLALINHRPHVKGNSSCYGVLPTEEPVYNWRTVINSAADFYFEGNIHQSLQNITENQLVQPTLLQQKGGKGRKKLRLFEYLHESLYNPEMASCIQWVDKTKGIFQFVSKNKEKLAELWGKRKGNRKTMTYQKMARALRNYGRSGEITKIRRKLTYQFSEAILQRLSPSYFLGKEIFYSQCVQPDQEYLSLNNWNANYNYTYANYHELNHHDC
As to conditions: protein: recombinant; tags: N-terminal GST; dsDNA, one strand shown. Put shortly: as §1

For another assay, the target named is ELF4 (Homo sapiens, UniProt Q99607 1-663). The conditions noted are these: protein: recombinant; tags: N-terminal GST; dsDNA, one strand shown. A digest of the protocol: as §1
Sequence of ELF4 (Q99607 whole entry): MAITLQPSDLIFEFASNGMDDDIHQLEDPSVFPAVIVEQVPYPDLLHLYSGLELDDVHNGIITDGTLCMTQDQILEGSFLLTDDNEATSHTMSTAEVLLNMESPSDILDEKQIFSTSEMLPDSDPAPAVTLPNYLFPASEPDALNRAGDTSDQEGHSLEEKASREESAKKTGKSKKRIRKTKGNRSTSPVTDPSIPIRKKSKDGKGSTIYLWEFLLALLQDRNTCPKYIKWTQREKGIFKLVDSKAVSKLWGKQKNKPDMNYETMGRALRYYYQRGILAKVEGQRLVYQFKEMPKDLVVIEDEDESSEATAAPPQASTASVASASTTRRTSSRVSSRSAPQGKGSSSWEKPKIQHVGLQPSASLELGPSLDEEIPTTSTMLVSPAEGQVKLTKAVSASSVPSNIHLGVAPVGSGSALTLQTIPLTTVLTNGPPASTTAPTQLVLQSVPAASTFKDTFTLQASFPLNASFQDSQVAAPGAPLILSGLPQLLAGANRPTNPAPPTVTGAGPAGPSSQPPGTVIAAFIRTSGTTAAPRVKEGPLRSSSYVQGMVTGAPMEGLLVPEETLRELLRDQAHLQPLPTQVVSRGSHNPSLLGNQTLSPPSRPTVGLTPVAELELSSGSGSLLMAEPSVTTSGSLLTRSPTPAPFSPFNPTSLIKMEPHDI
The target of the next assay is T3, ELK4 (Homo sapiens, UniProt P28324-2 1-405).
T3 sequence: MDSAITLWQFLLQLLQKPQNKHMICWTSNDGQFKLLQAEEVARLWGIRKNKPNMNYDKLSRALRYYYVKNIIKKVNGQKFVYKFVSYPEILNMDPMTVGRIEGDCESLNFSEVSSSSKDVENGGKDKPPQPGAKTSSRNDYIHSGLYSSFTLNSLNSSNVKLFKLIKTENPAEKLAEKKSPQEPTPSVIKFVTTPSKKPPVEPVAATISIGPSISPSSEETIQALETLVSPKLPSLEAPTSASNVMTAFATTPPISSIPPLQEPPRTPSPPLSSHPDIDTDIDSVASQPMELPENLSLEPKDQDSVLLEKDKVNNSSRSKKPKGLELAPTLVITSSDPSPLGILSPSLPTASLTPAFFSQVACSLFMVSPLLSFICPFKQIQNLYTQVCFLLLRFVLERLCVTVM
As to conditions: protein: recombinant; tags: N-terminal GST; dsDNA, one strand shown. Put shortly:
as §1

The next assay has as its target T4, ETV2 (Homo sapiens, UniProt O00321 1-342).
T4 sequence: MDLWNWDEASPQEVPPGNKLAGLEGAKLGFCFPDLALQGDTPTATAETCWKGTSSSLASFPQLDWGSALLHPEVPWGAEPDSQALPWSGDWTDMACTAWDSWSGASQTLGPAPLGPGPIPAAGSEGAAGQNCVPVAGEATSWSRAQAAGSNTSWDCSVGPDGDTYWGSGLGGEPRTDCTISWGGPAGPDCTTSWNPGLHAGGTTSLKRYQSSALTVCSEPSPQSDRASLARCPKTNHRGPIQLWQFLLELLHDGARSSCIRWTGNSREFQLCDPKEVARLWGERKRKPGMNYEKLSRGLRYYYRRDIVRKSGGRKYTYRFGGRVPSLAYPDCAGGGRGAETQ
As to conditions: protein: recombinant; tags: N-terminal GST; dsDNA, one strand shown. Put shortly: as §1

In another assay the target is T5, ELF3 (Homo sapiens, UniProt P78545 1-371).
T5 sequence: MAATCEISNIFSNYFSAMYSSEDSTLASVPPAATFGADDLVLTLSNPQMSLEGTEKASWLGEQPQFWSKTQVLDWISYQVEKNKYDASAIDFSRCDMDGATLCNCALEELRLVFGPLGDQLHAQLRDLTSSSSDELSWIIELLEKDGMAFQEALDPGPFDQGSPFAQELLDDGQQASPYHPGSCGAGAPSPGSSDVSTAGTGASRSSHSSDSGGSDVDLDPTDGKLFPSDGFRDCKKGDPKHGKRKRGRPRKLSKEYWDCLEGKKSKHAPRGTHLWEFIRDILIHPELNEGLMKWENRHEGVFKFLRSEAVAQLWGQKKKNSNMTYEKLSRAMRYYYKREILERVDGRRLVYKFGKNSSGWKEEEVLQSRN
The conditions noted are these: protein: recombinant; tags: N-terminal GST; dsDNA, one strand shown. Put shortly:
as §1

The target of another assay is CRX (Homo sapiens, UniProt O43186 1-299). The conditions noted are these: protein: recombinant; tags: N-terminal GST; dsDNA, one strand shown. Put shortly: as §1
Sequence of CRX (O43186 whole entry): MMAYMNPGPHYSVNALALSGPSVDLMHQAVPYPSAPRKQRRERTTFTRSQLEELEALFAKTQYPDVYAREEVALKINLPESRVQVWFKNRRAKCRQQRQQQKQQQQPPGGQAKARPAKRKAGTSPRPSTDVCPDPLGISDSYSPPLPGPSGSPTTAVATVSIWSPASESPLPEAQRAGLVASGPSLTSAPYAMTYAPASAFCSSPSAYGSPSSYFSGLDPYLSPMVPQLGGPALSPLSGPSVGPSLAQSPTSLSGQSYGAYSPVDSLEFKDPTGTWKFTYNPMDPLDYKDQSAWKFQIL
Another assay addresses ETV1 (Homo sapiens, UniProt P50549 1-477). The conditions noted are these: protein: recombinant; tags: N-terminal GST; dsDNA, one strand shown. Put shortly: as §1
A further assay deals with T6, ERF (Homo sapiens, UniProt P50548 1-548).
T6 sequence: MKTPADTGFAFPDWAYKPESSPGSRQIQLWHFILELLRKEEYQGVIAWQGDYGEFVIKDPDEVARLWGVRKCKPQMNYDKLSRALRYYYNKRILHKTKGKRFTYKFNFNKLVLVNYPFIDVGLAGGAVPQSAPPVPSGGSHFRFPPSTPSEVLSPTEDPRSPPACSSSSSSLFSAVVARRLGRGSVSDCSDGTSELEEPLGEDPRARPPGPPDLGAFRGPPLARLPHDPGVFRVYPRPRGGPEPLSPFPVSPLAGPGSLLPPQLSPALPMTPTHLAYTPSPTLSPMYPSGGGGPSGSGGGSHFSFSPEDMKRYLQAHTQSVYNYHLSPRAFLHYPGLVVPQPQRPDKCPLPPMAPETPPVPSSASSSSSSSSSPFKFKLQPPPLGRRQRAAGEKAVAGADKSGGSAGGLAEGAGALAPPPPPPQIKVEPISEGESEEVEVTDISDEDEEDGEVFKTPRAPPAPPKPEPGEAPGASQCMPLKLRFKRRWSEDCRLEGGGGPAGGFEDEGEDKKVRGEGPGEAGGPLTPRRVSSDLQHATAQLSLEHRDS
The conditions noted are these: protein: recombinant; tags: N-terminal GST; dsDNA, one strand shown. A digest of the protocol:
as §1

Another assay has as its target T7, ETV3L (Homo sapiens, UniProt Q6ZN32 1-361).
T7 sequence: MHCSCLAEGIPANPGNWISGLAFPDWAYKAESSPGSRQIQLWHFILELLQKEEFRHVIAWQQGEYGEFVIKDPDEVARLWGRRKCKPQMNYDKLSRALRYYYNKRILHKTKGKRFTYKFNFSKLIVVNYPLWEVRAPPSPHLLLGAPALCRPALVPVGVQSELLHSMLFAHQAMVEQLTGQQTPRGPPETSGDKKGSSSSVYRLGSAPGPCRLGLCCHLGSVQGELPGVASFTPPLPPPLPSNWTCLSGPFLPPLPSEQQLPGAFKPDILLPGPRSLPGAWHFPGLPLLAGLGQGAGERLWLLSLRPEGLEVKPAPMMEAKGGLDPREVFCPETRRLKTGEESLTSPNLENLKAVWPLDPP
The conditions noted are these: protein: recombinant; tags: N-terminal GST; dsDNA, one strand shown. A digest of the protocol:
as §1

A further assay concerns the target T8, ETS2 (Homo sapiens, UniProt P15036 1-469).
T8 sequence: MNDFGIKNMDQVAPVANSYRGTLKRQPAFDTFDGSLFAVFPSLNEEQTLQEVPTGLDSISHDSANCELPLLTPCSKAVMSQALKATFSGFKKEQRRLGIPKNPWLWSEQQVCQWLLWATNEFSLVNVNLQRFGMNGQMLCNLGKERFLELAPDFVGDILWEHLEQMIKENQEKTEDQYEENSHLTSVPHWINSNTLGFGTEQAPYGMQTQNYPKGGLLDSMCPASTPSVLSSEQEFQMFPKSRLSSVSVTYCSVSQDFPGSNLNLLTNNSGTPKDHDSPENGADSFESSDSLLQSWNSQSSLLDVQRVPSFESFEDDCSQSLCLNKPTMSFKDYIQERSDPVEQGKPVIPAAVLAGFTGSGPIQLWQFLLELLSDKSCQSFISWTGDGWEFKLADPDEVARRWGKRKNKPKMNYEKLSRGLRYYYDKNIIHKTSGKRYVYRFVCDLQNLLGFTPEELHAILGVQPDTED
The conditions noted are these: protein: recombinant; tags: N-terminal GST; dsDNA, one strand shown. A digest of the protocol:
as §1

For the next assay, the target named is T9, SPDEF (Homo sapiens, UniProt O95238 1-335).
T9 sequence: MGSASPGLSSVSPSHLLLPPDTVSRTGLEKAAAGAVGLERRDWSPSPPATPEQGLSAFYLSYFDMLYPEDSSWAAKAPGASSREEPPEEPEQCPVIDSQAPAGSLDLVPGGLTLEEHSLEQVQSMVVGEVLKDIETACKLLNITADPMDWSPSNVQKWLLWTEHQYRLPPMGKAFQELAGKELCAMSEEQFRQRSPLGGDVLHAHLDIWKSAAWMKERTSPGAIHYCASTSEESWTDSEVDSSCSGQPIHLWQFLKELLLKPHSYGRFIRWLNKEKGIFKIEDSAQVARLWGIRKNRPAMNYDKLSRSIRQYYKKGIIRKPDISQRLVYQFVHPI
As to conditions: protein: recombinant; tags: N-terminal GST; dsDNA, one strand shown. Put shortly: as §1

A further assay concerns the target T10, ETV7 (Homo sapiens, UniProt Q9Y603 1-341).
T10 sequence: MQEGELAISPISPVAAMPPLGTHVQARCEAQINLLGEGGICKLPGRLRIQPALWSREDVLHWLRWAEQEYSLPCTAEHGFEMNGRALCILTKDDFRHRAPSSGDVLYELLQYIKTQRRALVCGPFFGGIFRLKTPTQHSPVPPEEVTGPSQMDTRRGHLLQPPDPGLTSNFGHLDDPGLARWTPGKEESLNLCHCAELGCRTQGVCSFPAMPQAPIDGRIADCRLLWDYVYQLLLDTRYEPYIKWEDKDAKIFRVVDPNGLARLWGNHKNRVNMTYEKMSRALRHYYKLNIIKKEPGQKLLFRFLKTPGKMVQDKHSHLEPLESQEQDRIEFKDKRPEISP
The conditions noted are these: protein: recombinant; tags: N-terminal GST; dsDNA, one strand shown. A digest of the protocol: as §1

The target of a further assay is T11, ELF5 (Homo sapiens, UniProt Q9UKW6-2 1-255).
T11 sequence: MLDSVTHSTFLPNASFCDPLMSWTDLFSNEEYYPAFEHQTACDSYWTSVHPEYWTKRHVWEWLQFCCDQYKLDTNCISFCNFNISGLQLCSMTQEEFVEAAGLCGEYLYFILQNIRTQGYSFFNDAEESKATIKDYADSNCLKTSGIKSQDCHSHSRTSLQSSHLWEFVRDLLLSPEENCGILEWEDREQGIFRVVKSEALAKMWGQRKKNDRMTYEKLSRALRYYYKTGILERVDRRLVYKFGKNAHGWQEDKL
The conditions noted are these: protein: recombinant; tags: N-terminal GST; dsDNA, one strand shown. Put shortly: as §1

For another assay, the target named is T12, ETV3 (Homo sapiens, UniProt P41162-2 1-143).
T12 sequence: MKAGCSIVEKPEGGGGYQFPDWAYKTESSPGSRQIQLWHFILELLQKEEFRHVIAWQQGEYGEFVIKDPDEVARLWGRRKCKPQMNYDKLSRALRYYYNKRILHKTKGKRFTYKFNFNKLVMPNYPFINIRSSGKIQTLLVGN
The conditions noted are these: protein: recombinant; tags: N-terminal GST; dsDNA, one strand shown. A digest of the protocol: as §1

The next assay has as its target ETV6 (Homo sapiens, UniProt P41212 1-452). As to conditions: protein: recombinant; tags: N-terminal GST; dsDNA, one strand shown. Put shortly: as §1

Sequence of HSF1 (Q00613 whole entry): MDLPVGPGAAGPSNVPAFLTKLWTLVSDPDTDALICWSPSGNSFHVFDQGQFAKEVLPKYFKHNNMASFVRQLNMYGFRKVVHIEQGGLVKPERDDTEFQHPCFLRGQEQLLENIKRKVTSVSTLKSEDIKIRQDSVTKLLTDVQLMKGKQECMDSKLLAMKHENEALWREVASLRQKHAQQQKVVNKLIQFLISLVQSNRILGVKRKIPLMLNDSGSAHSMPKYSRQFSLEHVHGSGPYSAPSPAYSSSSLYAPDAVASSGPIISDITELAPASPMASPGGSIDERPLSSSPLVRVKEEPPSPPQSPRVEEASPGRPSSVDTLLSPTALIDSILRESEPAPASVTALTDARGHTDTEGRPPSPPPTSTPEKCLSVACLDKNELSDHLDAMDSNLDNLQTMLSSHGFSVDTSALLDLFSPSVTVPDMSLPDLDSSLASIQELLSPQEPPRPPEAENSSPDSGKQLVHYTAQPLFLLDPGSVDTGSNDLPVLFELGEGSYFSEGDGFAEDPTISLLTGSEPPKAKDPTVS
Sequence of ETV6 (P41212 whole entry): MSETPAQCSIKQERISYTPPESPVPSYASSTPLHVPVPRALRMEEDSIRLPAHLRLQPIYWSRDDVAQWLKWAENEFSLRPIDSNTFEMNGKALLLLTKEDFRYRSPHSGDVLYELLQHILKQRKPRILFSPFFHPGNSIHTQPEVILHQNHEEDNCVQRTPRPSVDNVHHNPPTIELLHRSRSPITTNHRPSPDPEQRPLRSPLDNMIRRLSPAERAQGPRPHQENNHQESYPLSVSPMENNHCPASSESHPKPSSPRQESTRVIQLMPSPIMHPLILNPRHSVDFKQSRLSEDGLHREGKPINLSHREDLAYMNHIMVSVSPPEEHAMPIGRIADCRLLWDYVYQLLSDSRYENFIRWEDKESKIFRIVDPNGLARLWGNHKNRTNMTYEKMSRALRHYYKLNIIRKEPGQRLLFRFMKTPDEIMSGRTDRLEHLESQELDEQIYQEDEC
Sequence of ETV1 (P50549 whole entry): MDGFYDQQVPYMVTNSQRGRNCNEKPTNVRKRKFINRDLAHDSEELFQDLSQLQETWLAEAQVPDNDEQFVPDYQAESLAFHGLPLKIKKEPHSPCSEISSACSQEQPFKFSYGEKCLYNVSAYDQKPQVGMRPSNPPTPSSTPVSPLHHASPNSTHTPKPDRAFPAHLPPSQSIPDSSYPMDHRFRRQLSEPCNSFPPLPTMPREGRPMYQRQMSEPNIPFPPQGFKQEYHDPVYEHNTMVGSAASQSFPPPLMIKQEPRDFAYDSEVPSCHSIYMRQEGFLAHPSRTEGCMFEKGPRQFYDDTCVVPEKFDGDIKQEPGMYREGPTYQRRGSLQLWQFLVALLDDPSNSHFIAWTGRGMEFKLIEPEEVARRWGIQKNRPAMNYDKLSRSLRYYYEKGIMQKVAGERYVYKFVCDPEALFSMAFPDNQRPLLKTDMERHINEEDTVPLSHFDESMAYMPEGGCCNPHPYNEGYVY

Turning to ACGAAA, the binding signal with FEV is 1.15 fold enrichment (6-mer frequency, TF over GST control); in the assay with ETV5 it was 1.15 fold enrichment (6-mer frequency, TF over GST control); in the assay with HSF1 it was 1.44 fold enrichment (6-mer frequency, TF over GST control); with SPIC, 1.02 fold enrichment (6-mer frequency, TF over GST control); with ELF4, 1.16 fold enrichment (6-mer frequency, TF over GST control); with ELK4, 1.24 fold enrichment (6-mer frequency, TF over GST control). The binding signal in the assay with ETV2 is 1.13 fold enrichment (6-mer frequency, TF over GST control); with ELF3, 1.19 fold enrichment (6-mer frequency, TF over GST control); in the assay with CRX, 1.09 fold enrichment (6-mer frequency, TF over GST control); with ETV1, 1.12 fold enrichment (6-mer frequency, TF over GST control); with ERF it was 1.34 fold enrichment (6-mer frequency, TF over GST control); with ETV3L, 1.13 fold enrichment (6-mer frequency, TF over GST control). The binding signal was 1.15 fold enrichment (6-mer frequency, TF over GST control) with ETS2; 1.18 fold enrichment (6-mer frequency, TF over GST control) with SPDEF; 1.23 fold enrichment (6-mer frequency, TF over GST control) in the assay with ETV7; 1.09 fold enrichment (6-mer frequency, TF over GST control) with ELF5; 1.03 fold enrichment (6-mer frequency, TF over GST control) with ETV3; 1.13 fold enrichment (6-mer frequency, TF over GST control) in the assay with ETV6.
